Measured values reported in ChEMBL document CHEMBL3433997, “St. Jude Leishmania screening dataset” (2016).

biological target: Solute carrier family 2, facilitated glucose transporter member 1 (Homo sapiens) (UniProt P11166); assay: ST_JUDE_LEISH: Cytotoxicity at 2uM final concentration against transgenic Leishmania Mexicana promastigotes LmGLUT1 that are glucose transport deficient and complemented with the human glucose transporter GLUT1. Activity is measured by DNA content using SYBR green in vitro; assay type: functional
Sequence (P11166 whole entry): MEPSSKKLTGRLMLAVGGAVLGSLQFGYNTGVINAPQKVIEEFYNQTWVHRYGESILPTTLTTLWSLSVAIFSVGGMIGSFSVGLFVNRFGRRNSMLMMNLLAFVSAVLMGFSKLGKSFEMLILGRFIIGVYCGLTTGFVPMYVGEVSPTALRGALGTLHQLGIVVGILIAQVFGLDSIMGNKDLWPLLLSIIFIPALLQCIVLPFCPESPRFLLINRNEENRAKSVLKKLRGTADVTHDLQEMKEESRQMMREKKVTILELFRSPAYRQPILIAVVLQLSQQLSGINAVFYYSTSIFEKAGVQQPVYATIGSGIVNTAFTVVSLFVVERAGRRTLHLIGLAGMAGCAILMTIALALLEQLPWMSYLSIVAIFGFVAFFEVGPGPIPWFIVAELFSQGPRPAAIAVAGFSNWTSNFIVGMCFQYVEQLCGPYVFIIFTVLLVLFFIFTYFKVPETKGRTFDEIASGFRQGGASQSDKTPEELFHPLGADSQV

| SMILES | inhibition |
| --- | --- |
| CC(C)c1ccc(S(=O)(=O)Nc2cccc(CCN3CCC(N4CCCCC4)CC3)c2)cc1 | 38% |
| Cc1cccc(-c2nn(-c3ccccc3)c3[nH]c(=O)c(CNC4CCCC4)cc23)c1 | 2.26% |
| CC(C)(C)C1CC(=O)CC2C(=O)N(c3ccc(Br)cc3)C(=O)C21 (stereo not given) | 2.94% |
| COc1cc(C(=O)N2C(c3nccs3)C(C(=O)N(OC)C(C)c3ccccc3)CC2(CC(C)C)C(=O)OC(C)(C)C)ccc1C(C)(C)C (stereo not given) | 4.49% |
| O=C(C1CCCC1)N1CCOC(CCN2CCC(c3ccccc3)CC2)(c2ccc(Cl)c(Cl)c2)C1 (stereo not given) | 11.9% |
| COc1ccc(NC(=O)[C@H](CC(C)C)Nc2cc(C)nc(NCCOc3ccccc3)n2)cc1 | 1.07% |
| COc1cccc2c(N/N=C/c3ccccc3[N+](=O)[O-])ccnc12 | 4.82% |
| CC(C)(C)c1nn(-c2ccc(Cl)cc2)c2[nH]c(=O)c(CNCc3cccs3)cc12 | 3.3% |
| CC(C)c1ccc(CN2CCC(CNC(=O)c3cc(-c4cccc(C(F)(F)F)c4)cs3)C2)cc1 (stereo not given) | 1.18% |
| Cc1cc(NCCCOc2ccc(Cl)cc2)nc(NCc2ccccc2)n1 | 18.8% |
| CC(C)c1ccc(NS(=O)(=O)c2cccc(C(=O)NC3CCN(CC4CCCCC4)CC3)c2)cc1 | 3.07% |
| CC(=O)Nc1cc(C(=O)Nc2cccc(-c3cccc(-c4nc5cc(C(F)(F)F)ccc5[nH]4)c3)c2)ccc1C | 7.57% |
| CC(C)NCc1ccc(-c2cccc(-c3nc4cc(C(F)(F)F)ccc4[nH]3)c2)cc1 | 3.55% |
| CC1(C)N=C(NC(=O)c2cc([N+](=O)[O-])cc([N+](=O)[O-])c2)N=C(N)N1OCc1cccc2ccccc12 | -1.97% |
| CC(=O)Nc1ccc2[nH]cc(C3CCN(CCC4CCN(C(=O)/C=C/c5ccc(Cl)c(Cl)c5)CC4)CC3)c2c1 | 8.34% |
| COc1ccc(CCn2c(=N)c(C(=O)NCc3ccccc3)cc3c(=O)n4ccccc4nc32)cc1 | 12.9% |
| CCCCCCCCc1nc(C)c(Br)c(O)c1Br | 3.91% |
| CCCCCCNC(=O)C1Cc2c([nH]c3cc(Cl)ccc23)C2(CCN(CCC)CC2)N1 (stereo not given) | 3.28% |
| O=C(Nc1ccccc1)Nc1cccc(-c2cccc(-c3nc4cc(F)ccc4[nH]3)c2)c1 | 2.45% |
| CC(C)CCCC(C)NC[C@@H](O)[C@H](Cc1ccccc1)NC(=O)c1cc(N2CCCC2=O)cc(N(c2ccccc2)S(C)(=O)=O)c1 (stereo not given in full) | 1.85% |

| SMILES | inhibition |
| --- | --- |
| CCc1c(C(=O)NC2CCC(N3CCC(c4ccccc4OC)CC3)CC2)[nH]c2ccc(OC)cc12 (stereo not given) | 1.56% |
| O=C(N[C@H]1CCN(CCc2ccc(O[C@H]3CCNC3)c(Br)c2)C1)c1ccc(Cl)c(Cl)c1 | 0.91% |
| CC(CN(C)C)C(=O)Nc1ccc(-c2ccc(-c3nc4cc(C(F)(F)F)ccc4[nH]3)cc2)cc1 (stereo not given) | 12.9% |
| COc1ccc(-c2nonc2NC(=O)c2ccc(C(C)(C)C)cc2)cc1OC | -0.32% |
| CCCc1cc(Cc2cnc(N)nc2N)cc(CCC)c1OCCCCCC(=O)OCC | 4.7% |
| NC(=O)c1ccccc1Nc1nc(Nc2cccc(N3CCN(CCO)CC3)c2)ncc1Cl | 64% |
| CCCCNC(=O)[C@H](Cc1ccccc1)NC(=O)c1ccc(O)c(-c2ccc(Cl)c(Cl)c2)c1 | 6.46% |
| Clc1nc2ccccn2c1C=Cc1ccc2ccccc2n1 | 2.64% |
| CCn1cc(CN2C(=O)C(c3ccccc3)(c3ccccc3)N=C2N)cn1 | 1.83% |
| O=C(/C=C/c1cccc(OC(F)(F)F)c1)NCCCCCN1CCC(c2c[nH]c3ccccc23)CC1 | 1.81% |
| O=C(/C=C/c1ccc(Cl)c(Cl)c1)NC1CCN(Cc2ccc(O)cc2)CC1 | 1.47% |
| Cc1ccc(O)cc1Nc1ccnc2cc(-c3csc(CN(C)CCN(C)C)n3)ccc12 | -0.07% |
| CC(=O)CSC(C=Cc1ccc(N(C)C)cc1)=Nc1ccccc1 | 85.4% |
| Cc1cc(C)c2c(c1)C(=NO)CCN2 | -1.86% |
| Cc1nnsc1C(=O)Nc1cccc(-c2cccc(-c3nc4cc(C(F)(F)F)ccc4[nH]3)c2)c1 | 6.42% |
| CN1CCN(c2ccnc3ccc(NC(=O)N(C)c4ccc(Cl)c(Cl)c4)cc23)CC1 | -0.11% |
| CCCCN(CCCC)CCCCNc1c2ccccc2nc2ccccc12 | 26% |
| C#CCOc1ccc2ccccc2c1CNCCCCCCNCc1c(OCC#C)ccc2ccccc12 | 8.53% |
| O=C(NCC1CCC(CNCCCc2ccccc2)CC1)Nc1ccc(Cl)c(Cl)c1 (stereo not given) | 1.76% |
| COc1ccc(CNCc2ccc(-c3ccc(-c4nc5cc(C(F)(F)F)ccc5[nH]4)s3)cc2)cc1 | 3.27% |

biological target: Hexose transporter 1 (Plasmodium falciparum) (UniProt O97467); assay: ST_JUDE_LEISH: Cytotoxicity at 2uM final concentration against transgenic Leishmania Mexicana promastigotes LmPfHT that are glucose transport deficient and complemented with the Plasmodium falciparum hexose transporter. Activity is measured by DNA content using SYBR green in vitro; assay type: functional

| SMILES | inhibition |
| --- | --- |
| CC(C)c1ccc(S(=O)(=O)Nc2cccc(CCN3CCC(N4CCCCC4)CC3)c2)cc1 | 4.08% |
| Cc1cccc(-c2nn(-c3ccccc3)c3[nH]c(=O)c(CNC4CCCC4)cc23)c1 | 2.39% |
| CC(C)(C)C1CC(=O)CC2C(=O)N(c3ccc(Br)cc3)C(=O)C21 (stereo not given) | 0.44% |
| COc1cc(C(=O)N2C(c3nccs3)C(C(=O)N(OC)C(C)c3ccccc3)CC2(CC(C)C)C(=O)OC(C)(C)C)ccc1C(C)(C)C (stereo not given) | 3.71% |
| O=C(C1CCCC1)N1CCOC(CCN2CCC(c3ccccc3)CC2)(c2ccc(Cl)c(Cl)c2)C1 (stereo not given) | 11.5% |
| COc1ccc(NC(=O)[C@H](CC(C)C)Nc2cc(C)nc(NCCOc3ccccc3)n2)cc1 | 2.71% |
| COc1cccc2c(N/N=C/c3ccccc3[N+](=O)[O-])ccnc12 | 5.71% |
| CC(C)(C)c1nn(-c2ccc(Cl)cc2)c2[nH]c(=O)c(CNCc3cccs3)cc12 | 3.24% |
| CC(C)c1ccc(CN2CCC(CNC(=O)c3cc(-c4cccc(C(F)(F)F)c4)cs3)C2)cc1 (stereo not given) | 1.74% |
| Cc1cc(NCCCOc2ccc(Cl)cc2)nc(NCc2ccccc2)n1 | 11.1% |
| CC(C)c1ccc(NS(=O)(=O)c2cccc(C(=O)NC3CCN(CC4CCCCC4)CC3)c2)cc1 | 1.15% |
| CC(=O)Nc1cc(C(=O)Nc2cccc(-c3cccc(-c4nc5cc(C(F)(F)F)ccc5[nH]4)c3)c2)ccc1C | 6.52% |
| CC(C)NCc1ccc(-c2cccc(-c3nc4cc(C(F)(F)F)ccc4[nH]3)c2)cc1 | 3.48% |
| CC1(C)N=C(NC(=O)c2cc([N+](=O)[O-])cc([N+](=O)[O-])c2)N=C(N)N1OCc1cccc2ccccc12 | -0.29% |
| CC(=O)Nc1ccc2[nH]cc(C3CCN(CCC4CCN(C(=O)/C=C/c5ccc(Cl)c(Cl)c5)CC4)CC3)c2c1 | 7.25% |
| COc1ccc(CCn2c(=N)c(C(=O)NCc3ccccc3)cc3c(=O)n4ccccc4nc32)cc1 | 12.8% |
| CCCCCCCCc1nc(C)c(Br)c(O)c1Br | 5.98% |
| CCCCCCNC(=O)C1Cc2c([nH]c3cc(Cl)ccc23)C2(CCN(CCC)CC2)N1 (stereo not given) | 2.13% |
| O=C(Nc1ccccc1)Nc1cccc(-c2cccc(-c3nc4cc(F)ccc4[nH]3)c2)c1 | 2.61% |
| CC(C)CCCC(C)NC[C@@H](O)[C@H](Cc1ccccc1)NC(=O)c1cc(N2CCCC2=O)cc(N(c2ccccc2)S(C)(=O)=O)c1 (stereo not given in full) | 2.61% |

| SMILES | inhibition |
| --- | --- |
| CCc1c(C(=O)NC2CCC(N3CCC(c4ccccc4OC)CC3)CC2)[nH]c2ccc(OC)cc12 (stereo not given) | 2.5% |
| O=C(N[C@H]1CCN(CCc2ccc(O[C@H]3CCNC3)c(Br)c2)C1)c1ccc(Cl)c(Cl)c1 | 3% |
| CC(CN(C)C)C(=O)Nc1ccc(-c2ccc(-c3nc4cc(C(F)(F)F)ccc4[nH]3)cc2)cc1 (stereo not given) | 11.6% |
| COc1ccc(-c2nonc2NC(=O)c2ccc(C(C)(C)C)cc2)cc1OC | 0.21% |
| CCCc1cc(Cc2cnc(N)nc2N)cc(CCC)c1OCCCCCC(=O)OCC | 2.93% |
| NC(=O)c1ccccc1Nc1nc(Nc2cccc(N3CCN(CCO)CC3)c2)ncc1Cl | 67.3% |
| CCCCNC(=O)[C@H](Cc1ccccc1)NC(=O)c1ccc(O)c(-c2ccc(Cl)c(Cl)c2)c1 | 2.06% |
| Clc1nc2ccccn2c1C=Cc1ccc2ccccc2n1 | 3.43% |
| CCn1cc(CN2C(=O)C(c3ccccc3)(c3ccccc3)N=C2N)cn1 | 2% |
| O=C(/C=C/c1cccc(OC(F)(F)F)c1)NCCCCCN1CCC(c2c[nH]c3ccccc23)CC1 | 0.75% |
| O=C(/C=C/c1ccc(Cl)c(Cl)c1)NC1CCN(Cc2ccc(O)cc2)CC1 | 0.53% |
| Cc1ccc(O)cc1Nc1ccnc2cc(-c3csc(CN(C)CCN(C)C)n3)ccc12 | -0.87% |
| CC(=O)CSC(C=Cc1ccc(N(C)C)cc1)=Nc1ccccc1 | 83.3% |
| Cc1cc(C)c2c(c1)C(=NO)CCN2 | 1.76% |
| Cc1nnsc1C(=O)Nc1cccc(-c2cccc(-c3nc4cc(C(F)(F)F)ccc4[nH]3)c2)c1 | 6.2% |
| CN1CCN(c2ccnc3ccc(NC(=O)N(C)c4ccc(Cl)c(Cl)c4)cc23)CC1 | 0.31% |
| CCCCN(CCCC)CCCCNc1c2ccccc2nc2ccccc12 | 31.3% |
| C#CCOc1ccc2ccccc2c1CNCCCCCCNCc1c(OCC#C)ccc2ccccc12 | 2.21% |
| O=C(NCC1CCC(CNCCCc2ccccc2)CC1)Nc1ccc(Cl)c(Cl)c1 (stereo not given) | 0.18% |
| COc1ccc(CNCc2ccc(-c3ccc(-c4nc5cc(C(F)(F)F)ccc5[nH]4)s3)cc2)cc1 | 1.92% |
